Screens from PubChem.
Hits are enriched below; roughly 2.9% of the tested compounds scored in any of these assays.
PLC-gamma1 inh = blocks human PLC-gamma1 enzyme activity. P19174. purified PLC-gamma1, fluorogenic substrate, fluorescence. inhibition, % at 12.2 µM. 0.84% of 370,000 active. AID 720700; in the data active means inhibition above about 9.5%
PLC-beta3 inh = PLC-beta3 (human) inhibition, primary screen. Q01970. Purified PLC-beta3, fluorogenic substrate, fluorescence. inhibition, % at 12.2 µM. 0.18% of 370,000 active. AID 720704; in the data active means inhibition above about 11%
Target sequence (Q01970 whole entry, looked up): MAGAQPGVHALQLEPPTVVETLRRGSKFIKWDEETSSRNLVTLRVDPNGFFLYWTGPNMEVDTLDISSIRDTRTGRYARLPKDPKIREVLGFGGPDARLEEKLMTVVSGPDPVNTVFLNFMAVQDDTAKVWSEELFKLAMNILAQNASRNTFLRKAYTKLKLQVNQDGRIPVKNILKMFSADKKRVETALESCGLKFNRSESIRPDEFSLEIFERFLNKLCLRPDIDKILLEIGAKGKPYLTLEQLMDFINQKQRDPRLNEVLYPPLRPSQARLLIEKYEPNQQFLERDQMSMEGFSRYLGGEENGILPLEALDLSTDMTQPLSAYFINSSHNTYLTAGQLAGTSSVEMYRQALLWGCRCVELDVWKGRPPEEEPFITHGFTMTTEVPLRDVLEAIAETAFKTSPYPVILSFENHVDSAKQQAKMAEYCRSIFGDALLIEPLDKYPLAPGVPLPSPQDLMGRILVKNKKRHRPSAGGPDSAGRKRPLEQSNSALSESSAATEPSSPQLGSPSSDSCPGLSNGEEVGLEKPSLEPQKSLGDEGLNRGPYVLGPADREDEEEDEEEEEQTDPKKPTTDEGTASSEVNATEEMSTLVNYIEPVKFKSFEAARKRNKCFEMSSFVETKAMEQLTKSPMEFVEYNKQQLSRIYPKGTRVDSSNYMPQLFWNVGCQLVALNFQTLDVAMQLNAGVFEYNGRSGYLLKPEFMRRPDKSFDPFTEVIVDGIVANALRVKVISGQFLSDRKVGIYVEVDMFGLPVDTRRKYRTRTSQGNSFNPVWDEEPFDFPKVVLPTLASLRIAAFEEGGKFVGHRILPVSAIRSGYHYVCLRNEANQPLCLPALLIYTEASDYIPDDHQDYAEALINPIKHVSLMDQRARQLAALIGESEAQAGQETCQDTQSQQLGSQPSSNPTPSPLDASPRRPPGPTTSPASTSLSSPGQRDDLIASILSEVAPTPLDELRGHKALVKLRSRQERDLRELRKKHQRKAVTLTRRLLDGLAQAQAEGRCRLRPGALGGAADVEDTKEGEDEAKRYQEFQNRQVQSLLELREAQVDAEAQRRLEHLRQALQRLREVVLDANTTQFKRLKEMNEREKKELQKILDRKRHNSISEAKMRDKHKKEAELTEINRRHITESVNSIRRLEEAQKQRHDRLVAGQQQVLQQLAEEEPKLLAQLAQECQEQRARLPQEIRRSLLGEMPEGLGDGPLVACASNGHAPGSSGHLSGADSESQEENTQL
KLK7 zymogen act = proKLK7 (human) activation, primary screen; P49862; purified proKLK7, EDANS-DABCYL substrate fluorescence; 100% is mature enzyme control, 0% vehicle; activation, % at 7 µM; 0.9% of 370,000 active; AID 652039;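 active means activation above the mean of all tested compounds plus 3 SD, computed per campaign excluding outliers beyond control limits, cut at about 13% in these data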
ADAM17 inh = inhibits human ADAM17. inhibition, % at 6.95 µM. 0.83% of 370,000 active. AID 720648. P78536. recombinant ADAM17, EDANS/DABCYL FRET peptide cleavage;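 active means inhibition above the mean of compounds lying between control limits plus 3 SD, set per campaign, cut at about 8.5% in these data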
ADAM10 inh = inhibits human ADAM10. O14672. recombinant ADAM10, EDANS/DABCYL FRET peptide cleavage, 3 h. inhibition, % at 7 µM. 0.62% of 370,000 active. AID 720582;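 active means inhibition above a per-campaign cutoff equal to the mean of compounds falling between control-based bounds plus 3 SD, cut at about 20% in these data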
ADAM10 confirm = confirmation of inhibitors of human ADAM10. shares compounds with ADAM10 inh. ADAM10 QFRET peptide cleavage, EDANS fluorescence. inhibition, % at 6.95 µM. 1% of 2,100 active. AID 743208;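 active means inhibition above about 20% chosen separately for each screening run, limit read from the data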
ADAM17 ctr = ADAM17 inhibition, counter-screen for ADAM10 exosite hits; AID 743214; inhibition, % at 6.95 µM; 0.5% of 2,100 active; shares compounds with ADAM10 inh; ADAM17 QFRET peptide cleavage, EDANS fluorescence;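 active means mean triplicate inhibition above the solvent-only control wells' mean plus 3 SD, cut at about 12% in these data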
Hits are given with their value; . = inactive; / = not tested or not shown.

SMILES	PLC-gamma1 inh	PLC-beta3 inh	KLK7 zymogen act	ADAM17 inh	ADAM10 inh	ADAM10 confirm	ADAM17 ctr
CCCC/C(O)=C1\C(=O)CC(C)(C)CC1=Nc1ccc(OC)cc1	.	.	.	.	41.5	.	.
Cc1[nH]n(-c2ccc([N+](=O)[O-])cc2)c(=O)c1C=NCCN1CCN(C(=O)c2ccccc2)CC1	.	.	.	.	20.5	.	.
CC1Sc2ccc(S(=O)(=O)N3CCC(C(=O)NCCc4ccccc4)CC3)cc2NC1=O (stereo not given)	.	.	.	.	.	/	/
COc1ccc(C(=O)O[C@@H]2CCC[C@@]3(C(=O)N(Cc4ccccc4)c4ccccc43)[C@H]2NC(=O)CCc2ccccc2)cc1OC	.	.	.	.	20	.	.
CCc1nnc(NC(=O)CSc2ccc(-c3ccc(-n4cccn4)cc3)nn2)s1	.	.	.	.	53.9	.	.
O=C(NC(=S)Nc1ccc2c(c1)OCCO2)c1cccc(Br)c1	.	.	.	.	.	/	/
Cc1c[nH]c2cccc(-c3cc4ccccc4o3)c12	.	.	.	.	.	/	/
Cc1cccc(OCCNC(=O)c2ccc(Oc3ccc(C(F)(F)F)cc3[N+](=O)[O-])cc2)c1	.	.	.	.	25.6	.	.
C[C@H](CO)N1C[C@H](C)[C@H](CN(C)S(=O)(=O)c2ccccc2)OCc2ccccc2-c2c(n(C)c3ccccc23)C1=O	.	.	.	.	.	/	/
CCCCn1c(N)c(N(CCOC)C(=O)c2cc(C)oc2C)c(=O)[nH]c1=O	.	.	.	.	51	.	.
COc1cc(NC(=O)C2CCCN(S(=O)(=O)c3cccs3)C2)cc(OC)c1 (stereo not given)	.	.	.	.	.	/	/
CCOC(=O)N1CCC(NC(=O)c2cc3ccccn3n2)CC1	.	.	.	.	.	/	/
COc1ccc(OC)c(CNc2ccc([N+](=O)[O-])cc2C)c1	.	.	.	.	.	/	/
Cc1ccc(C(=O)OCC(=O)NCc2ccco2)cc1S(=O)(=O)N1CCOCC1	.	.	.	.	.	/	/
COc1cc(C=NN=c2sc3ccccc3n2C)ccc1OCCO	.	.	.	.	.	/	/
COc1cc(NC(=O)C/C(C)=N/NC(=O)c2cccs2)c(OC)cc1Cl	.	.	.	15	28	.	.
COc1ccc(-c2cc(-c3ccc(C)cc3)n[nH]2)c(O)c1	.	.	.	.	33	.	.
O=C(Nc1ccccc1)C1=C[C@H](c2ccc(C(F)(F)F)cc2)C[C@H](OCc2ccc(CO)cc2)O1	.	.	.	8.6	26	.	.
CSc1ccccc1NC(=O)C(=O)c1c[nH]c2ccccc12	.	.	.	.	22	.	.
CC1(C)CC2CC(C)(CN2C(=O)c2cc(-c3ccc(O)cc3)on2)C1 (stereo not given)	.	.	.	.	22	.	.
Cc1ccc(-c2c(NC(=O)Nc3ccccc3)nc3ncccn23)cc1	.	.	.	.	.	/	/
COc1ccccc1-c1csc(C(O)c2cccc(Cl)c2)n1 (stereo not given)	.	.	.	.	22.7	.	.
COC(=O)[C@]12C[C@H](CC(=O)NCc3ccc(C)o3)C(=O)N(CCc3ccc(OC)c(OC)c3)C1=C[C@H](COCc1ccccc1)O[C@@H]2C	.	.	.	.	.	/	/
O=C(COc1ccc(Cl)cc1)NNC(=O)c1ccc2c(=O)n3c(nc2c1)CCC3	.	.	.	.	81.2	.	.
CC(Nc1nc(-c2ccccc2)nc2ccccc12)c1ccccc1 (stereo not given)	.	.	.	11.3	29.1	.	.
SMILES	PLC-gamma1 inh	PLC-beta3 inh	KLK7 zymogen act	ADAM17 inh	ADAM10 inh	ADAM10 confirm	ADAM17 ctr
Cc1nc(NC(=O)C2CC2)sc1C(=O)Nc1ccccc1	.	.	.	.	.	/	/
COc1cc(C(=O)NNC(=S)NC(=O)c2ccc3c(c2)OCO3)cc(OC)c1OC	.	.	.	.	21.9	.	.
CCOC1=C2[C@H](c3ccccc3)N(S(=O)(=O)c3ccc(C)cc3)C(C(C)(C)C)[C@H]2n2c(=O)n(-c3ccccc3)c(=O)n2C1 (stereo not given in full)	.	.	.	.	.	/	/
O=C(CSc1nnc(COc2ccccc2)n1Cc1ccco1)Nc1ccc(OCc2ccccc2)cc1	.	.	.	.	.	/	/
CCC(C)NC(=O)c1cccc(OCc2c(C)noc2C)c1 (stereo not given)	.	.	.	.	.	/	/
N#C/C(=N\Nc1ccc([N+](=O)[O-])cc1)C(N)=S	.	.	.	.	19.9	.	.
COc1ccc(S(=O)(=O)NCCN2CCOCC2)cc1[N+](=O)[O-]	.	.	.	.	.	/	/
Clc1cc(Cl)c(OCc2nc(-c3ccccn3)no2)cc1Cl	.	.	.	.	.	/	/
CCn1c(SCC(=O)Nc2ccc(C(N)=O)cc2)nc2sc(C)c(C)c2c1=O	.	.	.	.	.	/	/
Nn1c(SCC(=O)NC2CCCCC2)nnc1-c1cc(-c2ccc(F)cc2)n[nH]1	.	.	.	.	.	/	/
CCNC(=S)Nc1scc(-c2ccccc2)c1C(=O)OCC	.	.	.	.	26	.	.
C[C@@H](NC(=O)[C@@H]1CCCN1C(=O)[C@@H]1CCCN1C(=O)c1cccs1)c1ccccc1	.	.	.	.	.	/	/
Cc1[nH]c2ccccc2c1C(=O)c1c(N)[nH]c(C(=O)c2ccccc2)c1-c1ccc(Cl)cc1	.	.	.	.	20.6	.	.
CCOC(=O)c1c(C)oc2ccc(NS(=O)(=O)c3cccs3)cc12	.	.	.	.	21	.	.
Cc1csc(NC(=O)Cc2coc3cc(C)c(C(C)C)cc23)n1	.	.	.	.	23	.	.
C=CC[C@H](CC(=O)NCCO)C(=O)N[C@@H](COC(=O)[C@@H](CC=C)CC(=O)OC(C)(C)C)Cc1c[nH]c2ccccc12	.	.	.	.	.	/	/
Cc1ccc(S(=O)(=O)N2CCC(=O)N2)cc1	.	.	.	.	28	.	.
CC(O)(c1ccccc1)c1nc(-c2ccc(Cl)cc2)cs1 (stereo not given)	.	.	.	.	.	/	/
COc1ccc(OCC(=O)N(Cc2ccco2)C2CCS(=O)(=O)C2)cc1 (stereo not given)	.	.	.	.	.	/	/
O=C(CC(c1ccccc1)c1ccccc1)Nc1ccc(Cl)cn1	9.6	.	.	14	23	.	.
O=C(c1ccccc1)N1CC[C@H]2[C@H](CCCN2Cc2ccccc2)C1	.	.	.	.	.	/	/
O=C(CSc1nnc(COc2ccc(F)cc2)o1)N1c2ccccc2CCc2ccccc21	.	.	.	.	20	.	.
